Shown are actives, neighbours in structure and some others; about 5.9% of the full set was active somewhere.
TGFb inhibitor: qHTS for Inhibitors of TGF-b | HepG2 CAGA-GFP TGF-b/SMAD3 reporter, GFP fluorescence, 18 h; TGF-beta stimulated, 500 pg/mL final | Potency, µM (doses to about 46.1 µM), without a hit: at the top dose activity, negative = inhibition, hits mostly inhibitors | hit rate 1.2% among 410,000; also: % is scaled to controls: 0 for no effect and ±100 for the full control effect; nearly all actives have a fitted effect of over 65% in size
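HEPG2 CAGA-GFP reporter cells (1000/well, DMEM with 1% FBS) received compounds, then recombinant TGF-beta at 500 pg/mL final for 18 hours at 37 degrees C. Per-cell GFP summed per well was normalised to unstimulated and stimulated DMSO controls before curve fitting.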
S2 tox: Viability Counterscreen for Primary qHTS for Inhibitors of ATXN expression; S2 cells (HEK-293 line with an ATXN2-luciferase reporter) viability, CellTiter-Fluor protease fluorescence, 24 h; Potency, µM (series often up to 56.7 µM), actives largely listed as cytotoxic; hit rate 0.49% among 400,000; AID 651635, 2014; also: nearly all actives have a fitted effect of over 40% in size
KB-3-1 tox: qHTS assay for MDR1-selective chemotherapeutics: Primary screen using the parental adenocarcinoma cell KB-3-1 | Potency, µM (titrated, usually from 46.1 µM), most hits filed as cytotoxic | KB-3-1 viability, CellTiter-Glo ATP luminescence, 72 h | hit rate 1.4% among 400,000; also: % is scaled to controls: 0 for no effect and ±100 for the full control effect; nearly all actives have a fitted effect of over 60% in size
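Luminescent ATP read-out (CellTiter-Glo) measures survival of drug-naive KB-3-1 cells after 72 h compound exposure at 37 °C. Titration series was screened from lowest to highest concentration, with DMSO vehicle plates as background controls.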
HepG2 tox: qHTS for Inhibitors of TGF-b: Cytotox Counterscreen; AID 588856, 2011; hit rate 0.76% among 410,000; HepG2 CAGA-GFP viability, ATP luminescence, 18 h; Potency, µM (series often up to 46.1 µM), for the others: at the highest dose activity change, negative = cytotoxicity, most hits filed as cytotoxic
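CellTiter-Glo luminescence gave cytotoxicity after 18 hours at 37 degrees C. The cells were HepG2 CAGA-GFP in 1% FBS DMEM, stimulated with 500 pg/mL TGF-beta after compound addition. %Activity was normalised to no-cell wells (complete cell-killing) and DMSO (no toxicity), and curves were fitted and classified.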
KB-V1 MDR tox: qHTS assay for MDR1-selective chemotherapeutics: Primary screen using the drug-selected MDR subline cells KB-V1 | KB-V1 MDR cells viability, CellTiter-Glo, 72 h | Potency, µM (doses to about 46.1 µM), most hits filed as cytotoxic | AID 1347076, 2019 | hit rate 3.4% among 400,000; also: % is scaled to controls: 0 for no effect and ±100 for the full control effect; nearly all actives have a fitted effect of over 60% in size
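KB-V1 cells (P-gp-expressing MDR subline of KB-3-1) in phenol-red-free DMEM with 10% FBS were exposed to library compounds over a concentration series for 72 h at 37 degrees C. Viability read by CellTiter-Glo luminescence; concentration-effect curves fitted after normalization.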
ATXN2 expr inh: Primary qHTS for Inhibitors of ATXN expression. HEK-293 ATXN2-luciferase reporter, luminescence, 24 h. Potency, µM (series often up to 57 µM), inactives show top-dose activity change, negative = inhibition, hits mostly inhibitors. hit rate 0.72% among 360,000. AID 1745845, 2022; also: % is scaled to controls: 0 for no effect and ±100 for the full control effect; nearly all actives have a fitted effect of over 55% in size
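qHTS (up to 57 uM final) was run with 24 h compound exposure of reporter cells at 37 °C. Each well was multiplexed: SteadyGlo luminescence measured ATXN2-luciferase expression after a fluorogenic Gly-Phe-AFC viability readout (25 uM final).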
* hit, by the source's call; i = inactive; ? = inconclusive; · = not tested or not shown; ! = a repeat was not active; [ ] = remark or other dose. Calls follow the shape of the dose curve; as a rule, active = well fitted curve in the direction sought with a large enough effect; inconclusive = small, poorly fitted or top-dose-only effect, or another doubt; inactive = no such curve, though single readings can be large; an effect the other way counts as inactive or inconclusive. Potency is read from the fitted curve at half-maximal effect.

SMILES	TGFb inhibitor	S2 tox	KB-3-1 tox	HepG2 tox	KB-V1 MDR tox	ATXN2 expr inh
O=C(CN(CCc1c[nH]c2ccccc12)S(=O)(=O)c1ccccc1)N1CCCCCC1	-7.5%	·	i	-11.6%	i	·
Cc1ccc(CNC(=O)C(CC(C)C)N2Cc3ccccc3C2=O)cc1 (stereo not given)	0.5%	·	i	-15.1%	i	·
CC(C)(C)c1ccc(O)c(O)c1	-2.7%	70.8µM*!	?	-30.7%	i	39.8µM*!
O=C1OCC2=C1C(c1ccc(F)cc1)c1cc3c(cc1N2)OCO3 (stereo not given)	?	?	0.0366µM*	4.8%	0.146µM*	?
Cn1cnc(S(=O)(=O)N2CCCC(C(=O)NCc3ccccc3)C2)c1 (stereo not given)	5.7%	·	·	-0.9%	·	·
Cc1nn(-c2ccccc2)c(C)c1/C=N/NC(=O)c1cc(-c2cccs2)[nH]n1	?	?	0.517µM*	-22.1%	?	-7.7%
O=C(CCl)NCCCN(C(=O)C(Cl)Cl)c1ccc([N+](=O)[O-])cc1	?	31.6µM*	i	12.6µM*	?	·
Cc1nc(NCc2ccco2)c2c3c(sc2n1)CCC3	?	i	?	-52.9%	i	29.5%
Cc1c(NC(=O)C(=O)/C=C(/O)c2ccccc2)c(=O)n(-c2ccccc2)n1C	12.1%	i	i	19.3%	?	3.2%
Clc1ccc(-c2noc(-c3cccnc3NCc3ccco3)n2)cc1	-7.9%	i	i	-0.1%	i	76.6%
Cc1nc(CC(=O)Nc2cc(Cl)ccc2C)cs1	-0.6%	·	·	-1.3%	·	·
CC(=O)Nc1ccccc1OCCOc1ccc(Br)cc1	-16.2%	i	?	6.3%	18.4µM*	-29.8%
CC1=C(C(=O)N2CCCCCC2)CC(CC(=O)NCc2cccc3ccccc23)C(=O)N1CCC1=CCCCC1 (stereo not given)	·	?	?	·	18.4µM*	-31.2%
COc1cc(OC)c(/C=C/c2cc3ccccc3c[n+]2C)c(OC)c1	7.94µM*	·	0.92µM*	-37.1%	i	·
O=C(CSc1nc(C2CC2)nc2ccccc12)N1c2ccccc2Sc2ccc(C(F)(F)F)cc21	-2.5%	i	?	-15.8%	18.4µM*	-10.6%
CCOc1ccc(NC(=O)c2cc([N+](=O)[O-])ccc2N2CCOCC2)cc1	-21.9%	i	i	2.0%	23.1µM*	-23.4%
CC(C)(C)CC(C)(C)N=C1Nc2ccc(Cl)cc2N[C@]12C[C@H]1CCCC(=O)N3CC[C@@H](C2)[C@@H]13	?	·	?	8.91µM*	20.6µM*	·
COc1cc(S(=O)(=O)Nc2cccnc2)ccc1F	5.9%	i	i	3.6%	i	-4.6%
Cc1[nH]c2ccccc2c1/C=C/c1nc2ccccc2c(=O)n1CCO	-3.6%	·	11.6µM*	-23.9%	11.6µM*	-10.0%
CCN(CC(=O)NC(C)C)Cc1nc2c(Br)cc(Br)cc2c(=O)[nH]1	?	i	i	-35.0%	9.2µM*	·
O=C(Nc1ccc2ccccc2c1)c1cn(-c2ccccc2)nc1-c1cccs1	11.5%	i	i	-11.5%	18.4µM*	4.8%
O=S(=O)(c1ccc(F)cc1)N1CCN(c2nc(-c3ccccc3)nc3cc(Cl)ccc23)CC1	0.5%	·	·	-8.6%	·	·
O=C(Nc1ccccc1)Nc1ncc(C(F)(F)F)cc1Cl	-14.2%	i	i	-24.0%	i	·
COC(=O)c1[nH]c2cc(OC)ccc2c1NC(=O)CCN1CCN(c2ccccc2)CC1	3.9%	i	i	-1.1%	i	-14.3%
CCOc1ccc(-c2csc(/C(C#N)=C\c3ccc(O)c([N+](=O)[O-])c3)n2)cc1	5.01µM*	·	20.6µM*	-6.7%	5.17µM*	?
SMILES	TGFb inhibitor	S2 tox	KB-3-1 tox	HepG2 tox	KB-V1 MDR tox	ATXN2 expr inh
COc1ccc(OC)c(/C=C/c2cc3ccccc3c[n+]2C)c1	-5.4%	·	?	-70.2%	i	·
COc1ccc(Nc2ncnc3c2c(-c2ccccc2)cn3-c2ccc(C)c(Cl)c2)cc1OC	-0.6%	·	·	2.3%	·	·
CCc1ccc(S(=O)(=O)Nc2cc3c(cc2C)n(C)c(=O)c(=O)n3C)cc1	0.9%	i	i	-17.7%	i	14.3%
O=S(=O)(c1ccccc1S(=O)(=O)N1CCCCC1)N1CCCCC1	13.1%	i	i	-65.0%	14.6µM*	11.5%
CCC(=O)Nc1cc(ON=C(C)C)cc([N+](=O)[O-])c1	-0.9%	i	i	2.2%	i	-1.8%
CC(C)Cc1ccc(C(C)C(N)=Nc2ccc(O)cc2)cc1 (stereo not given)	?	i	?	15.8µM*	?	?
COc1ccc(OC)c(NS(=O)(=O)c2ccc3[nH]c4c(c3c2)CCCCC4)c1	?	?	?	-54.9%	16.4µM*	?
C#CCNC(=O)C[C@@H]1C[C@@]2(C(=O)OCC)CCCC=C2N(Cc2ccccc2)C1=O	·	·	i	·	?	·
CCN(CC)c1ccc(NC(=O)CCCCCN2C(=O)c3ccccc3C2=O)cc1	-22.4%	i	i	-16.7%	4.61µM*	-1.0%
O=C1CCC[C@@H]2C[C@@]3(C[C@@H]4CCN1[C@H]24)Nc1cc([N+](=O)[O-])ccc1NC3=NCc1ccccc1	4.3%	·	i	50.3%	i	·
Cc1ccc(NC(=O)Cn2c(C)cc(C)c(C#N)c2=O)cc1F	-1.3%	·	i	-7.8%	i	·
O=C(C1CC=CCC1)N1CCC(CO)(Cc2ccc(Cl)cc2)CC1 (stereo not given)	?	i	?	-45.3%	11.6µM*	·
Cc1ccc(-c2csc3n[nH]c(=S)n23)cc1	12.0%	i	?	-5.7%	11.6µM*!	0.0%
COc1ccc(Cn2c(-c3ccc(C)cc3)c[n+]3ccccc23)cc1	?	?	3.26µM*	-28.1%	i	16.8µM*
O=C1NC[C@H](CCCCN2C[C@H](Cc3ccccc3)N(CCc3ccc(O)cc3)C(=O)C2=O)N(CCc2ccc(O)cc2)C1=O	·	i	i	·	i	3.3%
O=C(NCCS(=O)(=O)NCCc1ccccc1)c1ccccc1	10.3%	i	i	13.3%	16.4µM*	5.6%
O=C(NCc1ccccc1)C1C(c2ccccc2)=Nc2ccccc2N1C(=O)c1cccnc1 (stereo not given)	·	·	i	·	?	·
Cc1ccc(CN2CCOCCS2(=O)=O)cc1	6.8%	·	i	23.1%	i	·
